This test concerns the target furin, P09958. Description: furin cleavage Z-score vs untreated control; higher = more cleavage, active = 3.5 or more, inactive = 1 or less, 8 variable residues between constant flanks. How it is done: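 Multiplexed peptide-cDNA fusion cleavage assay. 8-mer variable peptides flanked by constant Cys-Ala (N-term) and Ala-Gly-Asn-Ala-Ser-Ala-Ser-Ala (C-term) and conjugated to a cDNA oligonucleotide were bead-immobilised via the N-terminus. They were treated with purified furin at a 1:10 enzyme:substrate ratio in 50 mM HEPES pH 7.5, 1 mM CaCl2, 100 mM NaCl for 7.5, 15 or 30 min. Released cDNA was counted by next-generation sequencing, and log counts versus no-furin controls were lowess-adjusted and converted to robust Z-scores.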

This is one part of the list. How many sequences the whole screen found active is unknown.

Chain of furin, P09958 (P09958 whole entry, the tested form may be a part): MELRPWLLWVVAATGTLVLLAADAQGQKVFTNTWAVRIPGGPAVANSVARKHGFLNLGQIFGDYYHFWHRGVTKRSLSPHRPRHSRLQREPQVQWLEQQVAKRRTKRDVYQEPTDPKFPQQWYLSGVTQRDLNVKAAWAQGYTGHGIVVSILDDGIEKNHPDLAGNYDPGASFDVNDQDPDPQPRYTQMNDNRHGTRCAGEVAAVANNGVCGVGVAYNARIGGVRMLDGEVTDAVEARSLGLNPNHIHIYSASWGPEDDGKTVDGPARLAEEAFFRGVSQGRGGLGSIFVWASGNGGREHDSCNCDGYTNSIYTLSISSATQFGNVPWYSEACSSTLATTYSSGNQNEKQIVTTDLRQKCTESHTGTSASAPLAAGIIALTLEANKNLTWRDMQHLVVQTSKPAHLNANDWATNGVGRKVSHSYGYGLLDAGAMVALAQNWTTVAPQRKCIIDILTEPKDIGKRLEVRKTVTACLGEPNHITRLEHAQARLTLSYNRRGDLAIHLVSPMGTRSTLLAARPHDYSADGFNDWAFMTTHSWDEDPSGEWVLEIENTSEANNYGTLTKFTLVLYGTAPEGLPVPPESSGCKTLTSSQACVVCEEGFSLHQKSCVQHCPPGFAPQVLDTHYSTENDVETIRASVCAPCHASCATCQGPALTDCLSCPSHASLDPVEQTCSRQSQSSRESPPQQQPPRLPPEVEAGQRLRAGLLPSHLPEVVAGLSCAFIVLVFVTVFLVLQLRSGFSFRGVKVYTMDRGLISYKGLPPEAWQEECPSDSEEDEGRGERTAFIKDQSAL

On to CAMEECSQTLAGNASASA [HC1758], for which the “furin cleavage Z-score” value (7.5 min) was 0.0304 (inactive), the “furin cleavage Z-score” value (15 min) was 0.61 (inactive) and the “furin cleavage Z-score” value (30 min) is 0.799 (inactive).

For CAVLNPSVAAAGNASASA [HC787], the “furin cleavage Z-score” value is, setting by setting: (7.5 min) -0.311 (inactive); (15 min) -0.0498 (inactive); (30 min) -0.157 (inactive).

For the sequence CAQLGRPKRCAGNASASA [FS-1248], the “furin cleavage Z-score” value is 8.77 (active) (7.5 min), 10.3 (active) (15 min) and 8.22 (active) (30 min).

As for CAPLLLLLLAAGNASASA [HC558], the “furin cleavage Z-score” value (7.5 min) is -0.475 (inactive), the “furin cleavage Z-score” value (15 min) is -2.1 (inactive) and the “furin cleavage Z-score” value (30 min) was 0.488 (inactive).

As to CAREGNASRCAGNASASA [HC276], the “furin cleavage Z-score” value was -0.0161 (inactive) (7.5 min), -0.511 (inactive) (15 min) and -0.0787 (inactive) (30 min).

Regarding CAILGGWVAAAGNASASA [HC1066], the “furin cleavage Z-score” value by setting is: (7.5 min) -0.934 (inactive); (15 min) -0.574 (inactive); (30 min) -1.27 (inactive).

Regarding CAPKGRPKRAAGNASASA [FS-1047], the “furin cleavage Z-score” value (7.5 min) is 11.3 (active), the “furin cleavage Z-score” value (15 min) is 13.3 (active) and the “furin cleavage Z-score” value (30 min) is 9.54 (active).

For CAPLKRFKRAAGNASASA [FS-699], the “furin cleavage Z-score” value is 12.2 (active) (7.5 min), 12 (active) (15 min) and 9.3 (active) (30 min).

As to CAQGTRFKRAAGNASASA [FS-847], the “furin cleavage Z-score” value runs as follows: (7.5 min) 11.1 (active); (15 min) 10.3 (active); (30 min) 8.39 (active).

With CAEVQCHRPSAGNASASA [HC2362], the “furin cleavage Z-score” value was 0.385 (inactive) (7.5 min), 1.46 (15 min) and 0.778 (inactive) (30 min).

Consider CAWRVSAEEYAGNASASA [HC1202], for which the “furin cleavage Z-score” value (7.5 min) is -0.863 (inactive), the “furin cleavage Z-score” value (15 min) is -1.63 (inactive) and the “furin cleavage Z-score” value (30 min) was -0.815 (inactive).

For the sequence CAMEECSIHLAGNASASA [HC1724], the “furin cleavage Z-score” value is 0.188 (inactive) (7.5 min), 1.13 (15 min) and 0.153 (inactive) (30 min).

Regarding CAASSRNIRSAGNASASA [FS-924], the “furin cleavage Z-score” value reads like this: (7.5 min) 5.59 (active); (15 min) 8.19 (active); (30 min) 6.71 (active).

In the case of CAVRSRSIRSAGNASASA [FS-1663], the “furin cleavage Z-score” value by setting is: (7.5 min) 11.3 (active); (15 min) 11.8 (active); (30 min) 8.54 (active).

CAVTNDCPNSAGNASASA [HC262]: the “furin cleavage Z-score” value was -1.55 (inactive) (7.5 min), -2.42 (inactive) (15 min) and -2.48 (inactive) (30 min).

For CARTRRNIDAAGNASASA [FS-3111], the “furin cleavage Z-score” value was 6.35 (active) (7.5 min), 7.27 (active) (15 min) and 4.76 (active) (30 min).

CARTRRSINSAGNASASA [FS-2316]: the “furin cleavage Z-score” value runs as follows: (7.5 min) 7.8 (active); (15 min) 8.93 (active); (30 min) 7.57 (active).

For CARTRRCVCVAGNASASA [FS-3213], the “furin cleavage Z-score” value (7.5 min) is -0.371 (inactive), the “furin cleavage Z-score” value (15 min) is -0.858 (inactive) and the “furin cleavage Z-score” value (30 min) was -0.127 (inactive).

Regarding CARTRRTSKPAGNASASA [FS-1937], the “furin cleavage Z-score” value is, setting by setting: (7.5 min) 0.687 (inactive); (15 min) 3.02; (30 min) 2.44.

With CAEVVTSTLVAGNASASA [HC2225], the “furin cleavage Z-score” value runs as follows: (7.5 min) -0.125 (inactive); (15 min) 0.377 (inactive); (30 min) -0.731 (inactive).

On to CAEKVVCCSMAGNASASA [HC2134], for which the “furin cleavage Z-score” value (7.5 min) is -0.767 (inactive), the “furin cleavage Z-score” value (15 min) is 0.357 (inactive) and the “furin cleavage Z-score” value (30 min) was -1.09 (inactive).

Take CAVHFRSIRSAGNASASA [FS-308]: the “furin cleavage Z-score” value reads like this: (7.5 min) 8.08 (active); (15 min) 8.31 (active); (30 min) 5.71 (active).

Regarding CALSAFSLHSAGNASASA [HC1605], the “furin cleavage Z-score” value is, setting by setting: (7.5 min) 0.383 (inactive); (15 min) 0.938 (inactive); (30 min) 1.75.

As to CALDRRSQRSAGNASASA [FS-910], the “furin cleavage Z-score” value (7.5 min) amounted to 2.25, the “furin cleavage Z-score” value (15 min) came out at 3.02 and the “furin cleavage Z-score” value (30 min) was 4.23 (active).

Take CALSRRSIRSAGNASASA [FS-461]: the “furin cleavage Z-score” value (7.5 min) is 10.4 (active), the “furin cleavage Z-score” value (15 min) is 11.5 (active) and the “furin cleavage Z-score” value (30 min) was 9.32 (active).

With CALSRRSISKAGNASASA [FS-2871], the “furin cleavage Z-score” value (7.5 min) is 0.267 (inactive), the “furin cleavage Z-score” value (15 min) was 1.81 and the “furin cleavage Z-score” value (30 min) was -1.35 (inactive).

For CAMSIRSDRSAGNASASA [FS-1646], the “furin cleavage Z-score” value reads like this: (7.5 min) 1.46; (15 min) 0.662 (inactive); (30 min) 1.58.

For CAMEECSDHLAGNASASA [HC1731], the “furin cleavage Z-score” value is -0.133 (inactive) (7.5 min), -1.7 (inactive) (15 min) and 1.31 (30 min).

CAKCLIRLKPAGNASASA [HC965]: the “furin cleavage Z-score” value was -0.996 (inactive) (7.5 min), 0.139 (inactive) (15 min) and 0.507 (inactive) (30 min).

Take CAPSPVVVGTAGNASASA [HC416]: the “furin cleavage Z-score” value runs as follows: (7.5 min) 0.116 (inactive); (15 min) 0.136 (inactive); (30 min) -0.669 (inactive).

For the sequence CASSFRFPRTAGNASASA [FS-196], the “furin cleavage Z-score” value is, setting by setting: (7.5 min) 0.00727 (inactive); (15 min) 0.495 (inactive); (30 min) 1.37.

CAPTGSGKSTAGNASASA [HC776]: the “furin cleavage Z-score” value is -0.612 (inactive) (7.5 min), -0.784 (inactive) (15 min) and 0.917 (inactive) (30 min).

Take CATSPRTKRTAGNASASA [FS-1576]: the “furin cleavage Z-score” value by setting is: (7.5 min) 10.8 (active); (15 min) 10.5 (active); (30 min) 8.67 (active).

Take CAPSERTRRTAGNASASA [FS-1553]: the “furin cleavage Z-score” value by setting is: (7.5 min) 6.49 (active); (15 min) 7.9 (active); (30 min) 7.83 (active).

Take CATLEVVTSTAGNASASA [HC2278]: the “furin cleavage Z-score” value is 2.04 (7.5 min), -0.134 (inactive) (15 min) and -0.107 (inactive) (30 min).

As to CAPTRRTKRTAGNASASA [FS-76], the “furin cleavage Z-score” value (7.5 min) was 10.6 (active), the “furin cleavage Z-score” value (15 min) is 10.9 (active) and the “furin cleavage Z-score” value (30 min) was 7.13 (active).

For the sequence CATSGITGDNAGNASASA [HC1339], the “furin cleavage Z-score” value was 0.521 (inactive) (7.5 min), -1.94 (inactive) (15 min) and -2.62 (inactive) (30 min).

As to CASSPRCKRTAGNASASA [FS-724], the “furin cleavage Z-score” value (7.5 min) was 6.48 (active), the “furin cleavage Z-score” value (15 min) is 5.33 (active) and the “furin cleavage Z-score” value (30 min) is 4.2 (active).

Consider CAVVPCHRPSAGNASASA [HC2310], for which the “furin cleavage Z-score” value was 0.864 (inactive) (7.5 min), 0.937 (inactive) (15 min) and 1.82 (30 min).

On to CADSLNTGWLAGNASASA [HC376], for which the “furin cleavage Z-score” value reads like this: (7.5 min) -0.896 (inactive); (15 min) 0.0514 (inactive); (30 min) -1.36 (inactive).

On to CAAGLFYHHKAGNASASA [HC380], for which the “furin cleavage Z-score” value runs as follows: (7.5 min) -0.0785 (inactive); (15 min) -0.406 (inactive); (30 min) 0.464 (inactive).

On to CATTPCSESWAGNASASA [HC1892], for which the “furin cleavage Z-score” value reads like this: (7.5 min) -1.68 (inactive); (15 min) -0.885 (inactive); (30 min) 0.194 (inactive).

Regarding CAKKKCDELAAGNASASA [HC859], the “furin cleavage Z-score” value is, setting by setting: (7.5 min) 0.206 (inactive); (15 min) -0.587 (inactive); (30 min) -1.61 (inactive).

For the origin of these results see the supplement of paper PMC3545927.
